Assay [1] concerns the target Cell division control protein 42 homolog (Homo sapiens) (UniProt P60953). Kind of assay: inhibition of fluorescent GTP binding to constitutively active Cdc42 – biochemical, multiplex bead flow cytometry, Bodipy-FL-GTP, dose response (AID 1333;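 active means fitted half-maximal concentration within the tested dose range, moderate curve steepness, a statistically real signal drop, and little compound fluorescence or tag-binding interference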).
Assay [2] shares this target. Kind of assay: inhibition of fluorescent GTP binding to wildtype Cdc42 – biochemical, multiplex bead flow cytometry, Bodipy-FL-GTP, dose response (AID 1334;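 active means fitted half-maximal concentration within the tested range, moderate curve steepness, significant signal drop, and little compound fluorescence or bead-linkage interference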). The following applies: bead-based flow cytometry, Bodipy-FL-GTP binding to GST-Cdc42; at 100 µM (top of the series) unless noted.
The target in assay [3] is GTPase HRas (Homo sapiens) (UniProt P01112). Kind of assay: Ras wt fluorescent GTP loading blockade – biochemical, wildtype, multiplex bead flow cytometry, dose response (AID 1335). To be noted: bead-based flow cytometry, Bodipy-GTP binding to GST-Ras; at 100 µM (top of the series) unless noted.
Sequence of GTPase HRas (Homo sapiens) (P01112 whole entry, looked up): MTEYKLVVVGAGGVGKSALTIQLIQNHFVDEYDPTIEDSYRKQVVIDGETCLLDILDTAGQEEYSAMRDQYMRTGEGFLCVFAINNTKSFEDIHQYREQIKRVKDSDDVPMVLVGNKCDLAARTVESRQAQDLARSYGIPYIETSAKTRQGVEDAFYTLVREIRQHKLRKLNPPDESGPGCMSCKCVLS
For assay [4], the system named is Ras-related protein Rab-7a (dog), GTP binding. Kind of assay: blockers of fluorescent GTP binding to Rab7 – biochemical, wildtype, multiplex bead flow cytometry, dose response (AID 1336; call rule not given here).
For assay [5], the target named is Ras-related C3 botulinum toxin substrate 1 (Homo sapiens) (UniProt P63000). Kind of assay: inhibition of wildtype Rac1 nucleotide loading – biochemical, multiplex bead flow cytometry, dose response (AID 1340;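 active means dose curve with midpoint inside tested range, moderate steepness, plateau gap beyond fit error, low compound glow and bead-link interference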). The following applies: GST-Rac1 beads, Bodipy-FL-GTP binding; at 100 µM (top of the series) unless noted.
For assay [6], the target named is GTPase HRas (Homo sapiens) (UniProt P01112). Kind of assay: blockade of GTP loading onto mutant Ras – biochemical, activated mutant, multiplex bead flow cytometry, dose response (AID 1341;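 active means dose-response curve with midpoint inside the tested range, moderate steepness, significant amplitude and little compound fluorescence or bead-attachment interference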;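 further: GST-tagged constitutively activated Ras mutant immobilized on beads and multiplexed with other GTPases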).

For part of these data: Entries with a potency or affinity are not part of this list. Calls of active or inactive are those of the source.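 How the source made its calls, unless noted: active means fitted half-maximal concentration within 10 nM to 100 µM, steepness 0.5 to 2, significant signal drop, low assay interference; inactive means the rest.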

Sequence of Cell division control protein 42 homolog (Homo sapiens) (P60953 whole entry, looked up): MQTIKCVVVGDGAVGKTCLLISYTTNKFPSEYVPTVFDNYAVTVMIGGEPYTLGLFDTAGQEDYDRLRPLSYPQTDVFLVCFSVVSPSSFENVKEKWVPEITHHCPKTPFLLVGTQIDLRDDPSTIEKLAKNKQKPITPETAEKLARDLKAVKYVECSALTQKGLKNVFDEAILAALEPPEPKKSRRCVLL

For `CC1CN(C(=O)c2cccc(S(=O)(=O)Nc3cc(Cl)ccc3Cl)c2)CC(C)O1` (stereo not given), the outcome in assay [1], in assay [4] and in assay [6] was inactive. Also, the fluorescence, percent of control (lower = inhibition) in assay [2] was 26.5%. In assay [3], the GTP binding, percent of control was determined as 65.8%. Also, the GTP binding signal, raw median fluorescence (lower = inhibition) (MCF (arbitrary fluorescence units)) in assay [5] is 168.
`COC(=O)c1cccnc1SCc1ccccc1`: the compound was classed as inactive in assay [1], in assay [4] and in assay [6]. In addition, in assay [2], the fluorescence, percent of control (lower = inhibition) was determined as 46%. The compound further had a GTP binding, percent of control in assay [3] of 61.1%. The GTP binding signal, raw median fluorescence (lower = inhibition) (MCF (arbitrary fluorescence units)) in assay [5] was 184.
For the compound `O=C(COc1ccccc1C(=O)N/N=C\c1ccc(O)c(O)c1)N/N=C/c1ccc(O)c(O)c1`, the outcome in assay [1], in assay [4] and in assay [6] was inactive. Further, the fluorescence, percent of control (lower = inhibition) in assay [2] worked out at 38%. In assay [3], the GTP binding, percent of control amounted to 157%. The same compound displayed a GTP binding signal, raw median fluorescence (lower = inhibition) (MCF (arbitrary fluorescence units)) in assay [5] of 193.
In the case of `CCCN(N=Nc1cccc([N+](=O)[O-])c1)c1cccc([N+](=O)[O-])c1`, the compound was classed as inactive in assay [1], in assay [4] and in assay [6]. The fluorescence, percent of control (lower = inhibition) in assay [2] was determined as 84.9%. In addition, in assay [3], the GTP binding, percent of control amounted to 156%. For the same compound, in assay [5], the GTP binding signal, raw median fluorescence (lower = inhibition) (MCF (arbitrary fluorescence units)) turned out to be 170.
Turning to `Cc1cc2ncn(CCC(=O)NC(C)(C)C)c2cc1C`, the call in assay [1], in assay [4] and in assay [6] was inactive. The same compound had a fluorescence, percent of control (lower = inhibition) in assay [2] of 40%. In assay [3], this compound showed a GTP binding, percent of control of 88.1%. In assay [5], this compound came in with a GTP binding signal, raw median fluorescence (lower = inhibition) (MCF (arbitrary fluorescence units)) of 320.
Take `O=C(O)c1ccc(CNCc2ccc(F)cc2)cc1`: the outcome in assay [1], in assay [4] and in assay [6] was inactive. This compound also showed a fluorescence, percent of control (lower = inhibition) in assay [2] of 43.1%. Further, the GTP binding, percent of control in assay [3] was 87.8%. Further, the GTP binding signal, raw median fluorescence (lower = inhibition) (MCF (arbitrary fluorescence units)) in assay [5] amounted to 260.
For `COc1ccc(NC(=O)c2cc3nc(-c4ccccc4)cc(C)n3n2)cc1OC`, the result in assay [1], in assay [4] and in assay [6] was inactive. Further, the fluorescence, percent of control (lower = inhibition) in assay [2] stood at 33.2%. In assay [3], the GTP binding, percent of control was 76.8%. This compound yielded a GTP binding signal, raw median fluorescence (lower = inhibition) (MCF (arbitrary fluorescence units)) in assay [5] of 218.
Turning to `CC(SC(=S)N(C)Cc1cccs1)C(=O)O` (stereo not given), the call in assay [1], in assay [4] and in assay [6] was inactive. In assay [2], this compound yielded a fluorescence, percent of control (lower = inhibition) of 83.3%. For the same compound, in assay [3], the GTP binding, percent of control came out at 79.5%. For the same compound, the GTP binding signal, raw median fluorescence (lower = inhibition) (MCF (arbitrary fluorescence units)) in assay [5] was found to be 312.
Take `CCCCCn1nc(C(=O)OCC(=O)c2c(N)n(C)c(=O)n(C)c2=O)c2ccccc2c1=O`: the compound was classed as inactive in assay [1], in assay [4] and in assay [6]. Also, the fluorescence, percent of control (lower = inhibition) in assay [2] came out at 34%. Moreover, the GTP binding, percent of control in assay [3] amounted to 79.6%. This compound had a GTP binding signal, raw median fluorescence (lower = inhibition) (MCF (arbitrary fluorescence units)) in assay [5] of 232.
Take `CC(C)(C)C(=O)c1sc2nc(-c3cccs3)cc(C(F)(F)F)c2c1N`: the result in assay [1], in assay [4] and in assay [6] was inactive. Besides, the fluorescence, percent of control (lower = inhibition) in assay [2] came to 86.4%. This compound also showed a GTP binding, percent of control in assay [3] of 182%. The GTP binding signal, raw median fluorescence (lower = inhibition) (MCF (arbitrary fluorescence units)) in assay [5] stood at 194.
Take `CN(/N=C/c1ccc(Br)o1)C1=NS(=O)(=O)c2ccccc21`: the compound was classed as inactive in assay [1], in assay [4] and in assay [6]. In addition, in assay [2], the fluorescence, percent of control (lower = inhibition) stood at 32.2%. Moreover, the GTP binding, percent of control in assay [3] is 69.7%. The GTP binding signal, raw median fluorescence (lower = inhibition) (MCF (arbitrary fluorescence units)) in assay [5] came out at 185.
Take `COc1ccc(OC)c(Nc2nc(-c3sc(N)nc3C)cs2)c1`: the compound was classed as inactive in assay [1], in assay [4] and in assay [6]. The compound further returned a fluorescence, percent of control (lower = inhibition) in assay [2] of 32.7%. In assay [3], this compound yielded a GTP binding, percent of control of 72.6%. In assay [5], this compound registered a GTP binding signal, raw median fluorescence (lower = inhibition) (MCF (arbitrary fluorescence units)) of 179.
Consider `Cc1ccc(Nc2cc(C(=O)O)c3ccccc3n2)c(C)c1`, for which the compound was classed as inactive in assay [1], in assay [4] and in assay [6]. The same compound had a fluorescence, percent of control (lower = inhibition) in assay [2] of 60.5%. In assay [3], this compound displayed a GTP binding, percent of control of 83.7%. The compound also gave a GTP binding signal, raw median fluorescence (lower = inhibition) (MCF (arbitrary fluorescence units)) in assay [5] of 33.1.
For `CCOC(=O)Cn1nnnc1C(CC)N(Cc1cccs1)Cc1cc2ccc(OC)cc2[nH]c1=O` (stereo not given), the result in assay [1], in assay [4] and in assay [6] was inactive. For the same compound, in assay [2], the fluorescence, percent of control (lower = inhibition) was found to be 97.8%. In assay [3], this compound registered a GTP binding, percent of control of 173%. This compound also came in with a GTP binding signal, raw median fluorescence (lower = inhibition) (MCF (arbitrary fluorescence units)) in assay [5] of 194.
In the case of `CCOc1ccc(-n2nc3c(=S)[nH]nc(C)c3c2C)cc1`, the compound was called inactive in assay [1], in assay [4] and in assay [6]. In assay [2], this compound displayed a fluorescence, percent of control (lower = inhibition) of 53.6%. In assay [3], this compound had a GTP binding, percent of control of 66.6%. Besides, the GTP binding signal, raw median fluorescence (lower = inhibition) (MCF (arbitrary fluorescence units)) in assay [5] was 0.

The values above are taken from PubChem BioAssay.
